Screening data (PubChem BioAssay)
FBA Mtb inh: Mtb FBA enzyme inhibitors, primary screen, biochemical, fluorescence, strain H37Rv | Fructose-bisphosphate aldolase (Mycobacterium tuberculosis (strain ATCC 25618 / H37Rv)), … | purified M. tuberculosis FBA, fluorescence read-out | inhibition, % at 1 µM | 2.3% of 360,000 active | AID 588726, 2011; in the data active = inhibition above about 27%;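 note: 0% = vehicle and 100% = reference inhibitor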
Target sequence (P9WQA3 whole entry, looked up): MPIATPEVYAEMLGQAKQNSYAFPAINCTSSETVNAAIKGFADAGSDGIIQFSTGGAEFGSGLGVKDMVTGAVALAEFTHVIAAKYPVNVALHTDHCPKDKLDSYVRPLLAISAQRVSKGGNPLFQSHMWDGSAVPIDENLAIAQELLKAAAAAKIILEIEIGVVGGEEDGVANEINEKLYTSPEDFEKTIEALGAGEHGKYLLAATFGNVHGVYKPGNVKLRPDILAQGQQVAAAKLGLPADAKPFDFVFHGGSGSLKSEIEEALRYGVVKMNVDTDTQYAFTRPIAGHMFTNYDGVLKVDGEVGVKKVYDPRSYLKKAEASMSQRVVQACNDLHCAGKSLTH
CCHFV vOTU inh: CCHFV vOTU protease inhibitors, primary screen, biochemical, Pep-AMC substrate, fluorescence; 0.55% of 370,000 active; inhibition, % at 11.5 µM; AID 651958, 2012; Crimean-Congo hemorrhagic fever virus L polyprotein viral ovarian tumor (vOTU) protease …; note: 0% = vehicle wells with enzyme and 100% = no enzyme wells
BH1578 lux ind: inducers of Vibrio cholerae quorum light production without autoinducers, primary screen, BH1578 luxS cqsA deficient, single point; V. cholerae BH1578 lux reporter, luminescence, 6 h; activation, % at 18.7 µM; 0.16% of 350,000 active; in the data active = activation mostly above about 9.7%, no sharp cut-off
GDH-TPI inh: GDH-TPI coupling enzyme inhibitors, primary screen, artefact control for M. tuberculosis FBA inhibitor project, biochemical, absorbance, full deck. GDH-TPI coupled enzyme counterscreen, NADH absorbance. 1.2% of 360,000 active. inhibition, % at 4.8 µM;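 note: 0% = DMSO wells and 100% = wells lacking the enzyme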
Active calls of the source: *. This is a sample that favours compounds with a hit; in the whole collection about 3.9% have one here. Cut-off read from the data, not from the text of the source, unless noted: active = inhibition above about 30%; inactive = the rest.

Results for CCc1cc2c(=O)c(-c3ccc4c(c3)OCO4)coc2c(CN(C)C)c1O ?
FBA Mtb inh: 23; CCHFV vOTU inh: -22; BH1578 lux ind: -10; GDH-TPI inh: 28

What do the screens show for `Cc1ncc(CSc2nnnn2-c2ccccc2)c(N)n1`?
FBA Mtb inh: 2; CCHFV vOTU inh: -7; BH1578 lux ind: inactive; GDH-TPI inh: 3

What do the screens show for `O=C(N/N=C/c1ccc([N+](=O)[O-])cc1)c1[nH]ncc1Br`?
FBA Mtb inh: active; CCHFV vOTU inh: 9; BH1578 lux ind: inactive; GDH-TPI inh: 20

What do the screens show for `CCOCCCNCc1ccc(OCC(=O)N2CCOCC2)c(OC)c1`?
FBA Mtb inh: 1; CCHFV vOTU inh: -10; BH1578 lux ind: -12; GDH-TPI inh: -9

How did O=c1c(Cc2ccc(Cl)cc2Cl)c(O)ccn1CC(F)(F)F do in these assays?
FBA Mtb inh: 1; CCHFV vOTU inh: 1; BH1578 lux ind: -2; GDH-TPI inh: -2

How did COc1ccccc1C1C2=C(CC(C)(C)CC2=O)N(CC(=O)O)C2=C1C(=O)CC(C)(C)C2 do in these assays?
FBA Mtb inh: 23; CCHFV vOTU inh: -72; BH1578 lux ind: -2; GDH-TPI inh: 8

Results for Cc1ccc(N2CC(C(=O)NC(C)CCc3ccccc3)CC2=O)cc1 (centres undefined) ?
FBA Mtb inh: 2; CCHFV vOTU inh: 5; BH1578 lux ind: -1; GDH-TPI inh: 0

Results for CCN1CCN(CCOc2cccc(Cl)c2Cl)CC1 ?
FBA Mtb inh: 7; CCHFV vOTU inh: 13; BH1578 lux ind: -1; GDH-TPI inh: 2

Results for O=C(c1ccccc1)c1ccc(O)cc1O ?
FBA Mtb inh: 2; CCHFV vOTU inh: 19; BH1578 lux ind: -1; GDH-TPI inh: 52*

What do the screens show for `Nc1c(C(=O)N/N=C/c2ccccc2Cl)oc2nc(-c3ccccc3)cc(-c3ccco3)c12`?
FBA Mtb inh: 4; CCHFV vOTU inh: -7; BH1578 lux ind: 0; GDH-TPI inh: 2

How did CCCCNC(=O)c1cc2c(=O)n3cccc(C)c3nc2n(Cc2ccccc2)c1=N do in these assays?
FBA Mtb inh: 150*; CCHFV vOTU inh: -81; BH1578 lux ind: inactive; GDH-TPI inh: 1

What do the screens show for `O=C(O)c1ccc(-c2nc(-c3ccc(Cl)cc3)cs2)cc1`?
FBA Mtb inh: 2; CCHFV vOTU inh: 3; BH1578 lux ind: inactive; GDH-TPI inh: 2

What do the screens show for `N#CCN1CCC/C1=C\[N+](=O)[O-]`?
FBA Mtb inh: -4; CCHFV vOTU inh: 10; BH1578 lux ind: 0; GDH-TPI inh: 32*

Results for O=C1C(C=Nc2ccccc2)=C(O)c2ccccc21 ?
FBA Mtb inh: -6; CCHFV vOTU inh: 27; BH1578 lux ind: -8; GDH-TPI inh: 19

What do the screens show for `O=C(Nc1nnc(CCc2ccccc2)s1)c1ccccc1`?
FBA Mtb inh: -1; CCHFV vOTU inh: -6; BH1578 lux ind: 0; GDH-TPI inh: -2

How did CCc1ccc2c(CN(C)Cc3ccc(OC(F)F)c(OC)c3)cc(=O)oc2c1 do in these assays?
FBA Mtb inh: 0; CCHFV vOTU inh: 10; BH1578 lux ind: -1; GDH-TPI inh: -5

How did O=C1NC(=Nc2cccc(O)c2)S/C1=C\c1cccc([N+](=O)[O-])c1 do in these assays?
FBA Mtb inh: -3; CCHFV vOTU inh: -4; BH1578 lux ind: inactive; GDH-TPI inh: 32*

Results for Cc1noc(C)c1NC(=O)N(C)C[C@H]1OCCCC[C@@H](C)Oc2ccc(NS(=O)(=O)c3ccccc3)cc2C(=O)N([C@H](C)CO)C[C@@H]1C ?
FBA Mtb inh: -4; CCHFV vOTU inh: -10; BH1578 lux ind: inactive; GDH-TPI inh: 5

How did C=CCc1c(C)nc(C)nc1N/N=C/c1ccc(F)cc1 do in these assays?
FBA Mtb inh: -1; CCHFV vOTU inh: 21; BH1578 lux ind: inactive; GDH-TPI inh: 32*

Results for Cc1nc2ccccn2c1C(=O)N/N=C/c1ccc2c(c1)OCO2 ?
FBA Mtb inh: -1; CCHFV vOTU inh: 12; BH1578 lux ind: -1; GDH-TPI inh: 42*

Results for COc1ccc(C(CNC(=O)c2cc3ccccc3cc2OC)N2CCCC2)cc1 (centres undefined) ?
FBA Mtb inh: 6; CCHFV vOTU inh: -10; BH1578 lux ind: inactive; GDH-TPI inh: 34*

Results for Cc1c(C=O)c2ccccn2c1C(=O)c1ccc(F)cc1 ?
FBA Mtb inh: -2; CCHFV vOTU inh: 10; BH1578 lux ind: inactive; GDH-TPI inh: 33*

How did CCn1c(SCCOc2ccc(OC)cc2)nnc1C(CO)NC(=O)c1ccc(OC)cc1 (centres undefined) do in these assays?
FBA Mtb inh: 2; CCHFV vOTU inh: 16; BH1578 lux ind: inactive; GDH-TPI inh: 2

Results for COc1ccc(Cn2c(NC(=O)c3ccccc3)nc(Cc3ccccc3)c2Cc2ccccc2)cc1 ?
CCHFV vOTU inh: 6

Results for COc1cc(C(=O)Nc2cccc(-n3cnnn3)c2)cc(Cl)c1OC ?
FBA Mtb inh: 1; CCHFV vOTU inh: 7; BH1578 lux ind: 0; GDH-TPI inh: 8

Results for COC(CSc1nc(N)c2c3c(sc2n1)CN(C)CC3)OC ?
FBA Mtb inh: 181*; CCHFV vOTU inh: -52; BH1578 lux ind: 0; GDH-TPI inh: 36*

What do the screens show for `NC(=S)N/N=C/c1ccccc1OCc1cccc(Cl)c1`?
FBA Mtb inh: -1; BH1578 lux ind: 0; GDH-TPI inh: 41*

What do the screens show for `Cc1ccc2cc3cc(C(=O)NCCCN4CCCC4=O)oc3nc2c1`?
FBA Mtb inh: 156*; CCHFV vOTU inh: -161; BH1578 lux ind: inactive; GDH-TPI inh: 22

Results for Cc1cccc(N(C(=O)CNC(=O)c2ccco2)C(C(=O)NC2CCCC2)c2ccncc2)c1C (centres undefined) ?
FBA Mtb inh: -2; CCHFV vOTU inh: 1; BH1578 lux ind: -1; GDH-TPI inh: 12

Results for COc1ccc(/C=C(\NC(=O)c2ccc(OC)cc2)C(=O)Nc2ccccc2C(=O)O)cc1 ?
FBA Mtb inh: -5; CCHFV vOTU inh: 7; BH1578 lux ind: -1; GDH-TPI inh: 31*

What do the screens show for `Cc1cccc(-n2cnc3c(c2=O)c2nc4ccccc4nc2n3Cc2ccco2)c1`?
FBA Mtb inh: 16; CCHFV vOTU inh: -3; BH1578 lux ind: 0; GDH-TPI inh: 7

How did O=c1cccc2n1Cc1cc3ccccc3nc1-2 do in these assays?
FBA Mtb inh: active; CCHFV vOTU inh: -226; BH1578 lux ind: 1; GDH-TPI inh: 32*

How did O=[N+]([O-])c1c(Nc2ccccc2O)cc(N2CCOCC2)c2nonc12 do in these assays?
FBA Mtb inh: -15; CCHFV vOTU inh: 1; BH1578 lux ind: 4; GDH-TPI inh: 32*

What do the screens show for `CCOC(=O)N1CCN(CC(=O)c2ccc(O)c(C)c2O)CC1`?
FBA Mtb inh: -3; CCHFV vOTU inh: -4; BH1578 lux ind: 0; GDH-TPI inh: 1

Results for CCOc1ccc(-c2c(C(=O)N/N=C/c3c[nH]c4ccccc34)nnn2-c2nonc2N)cc1 ?
FBA Mtb inh: -2; CCHFV vOTU inh: 5; BH1578 lux ind: 0; GDH-TPI inh: 40*

Results for Cc1ccccc1NC(=O)CN1C(=O)COc2ccc(Cl)cc21 ?
FBA Mtb inh: 1; CCHFV vOTU inh: -1; BH1578 lux ind: 0; GDH-TPI inh: -3
